Most compounds without a hit are left out; they make up all but 4.8% or so of the library.
DAX1 inh-1 = DAX1 (NR0B1) inhibitors, primary screen, cell-based, HEK293, Gal4-DAX1, luciferase luminescence. Nuclear receptor subfamily 0 group B member 1 (Homo sapiens), P51843. HEK293 Gal4-DAX1 luciferase reporter. inhibition, % at 6.75 µM. 340,000 tested, 0.99% active. AID 504766, 2011;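 active means inhibition above the mean over all tested compounds plus 3 SD, cut at about 4.2% in these data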;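 further: inhibition shows as a rise in luminescence from relieved DAX1 repression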
hgDAF12 agonist = H. glycines DAF-12 receptor agonists, primary screen, cell-based, luminescence, HEK293, GAL4 fusion, UAS-luciferase. 370,000 tested, 1.8% active. activation, % at 6.8 µM. HEK293 GAL4-hgDAF12 UAS-luciferase reporter, agonist luminescence; normalized to butyrate control. Nuclear hormone receptor DAF-12 (Heterodera glycines), GAL4 fusion;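 active means activation above a cutoff set at the mean of all screened compounds plus 3 SD, cut at about 10% in these data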
DAX1 inh-2 = DAX1 (NR0B1) inhibitors on StAR promoter, primary screen, cell-based, luminescence, SF-1 (NR5A1), full-length DAX-1. HEK293T StAR-luciferase reporter, SF-1/DAX-1 repression relief. inhibition, % at 6.8 µM. 370,000 tested, 1.1% active. AID 652010, 2013;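 active means inhibition above the mean over all tested compounds plus 3 SD, cut at about 3.6% in these data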;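 further: higher inhibition means more luminescence from relief of DAX-1 repression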
ssDAF-12 act = S. stercoralis DAF-12 nuclear receptor activators, primary screen, cell-based, luminescence, HEK293, GRIP1 co-expression, lit1-tk-luc. activation, % at 6.8 µM. HEK293 ssDAF-12/GRIP1 lit1-tk-luc reporter; % of 3 µM dafachronic acid response. 370,000 tested, 1% active;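 active means activation above the mean over all tested compounds plus 3 SD, cut at about 0.9% in these data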
NR1D1 modulator = modulators of Rev-erb alpha DNA binding, primary screen, biochemical, FITC-DNA, fluorescence polarization, uHTS. activity, % at 10 µM. 370,000 tested, 0.79% active. Nuclear receptor subfamily 1 group D member 1 (Homo sapiens), P20393. Rev-erbα–FITC-DNA binding, 90 min;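 active means activity above about 14%, limit read from the data; passing the limit was not always enough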
Target sequence (P20393 whole entry, looked up): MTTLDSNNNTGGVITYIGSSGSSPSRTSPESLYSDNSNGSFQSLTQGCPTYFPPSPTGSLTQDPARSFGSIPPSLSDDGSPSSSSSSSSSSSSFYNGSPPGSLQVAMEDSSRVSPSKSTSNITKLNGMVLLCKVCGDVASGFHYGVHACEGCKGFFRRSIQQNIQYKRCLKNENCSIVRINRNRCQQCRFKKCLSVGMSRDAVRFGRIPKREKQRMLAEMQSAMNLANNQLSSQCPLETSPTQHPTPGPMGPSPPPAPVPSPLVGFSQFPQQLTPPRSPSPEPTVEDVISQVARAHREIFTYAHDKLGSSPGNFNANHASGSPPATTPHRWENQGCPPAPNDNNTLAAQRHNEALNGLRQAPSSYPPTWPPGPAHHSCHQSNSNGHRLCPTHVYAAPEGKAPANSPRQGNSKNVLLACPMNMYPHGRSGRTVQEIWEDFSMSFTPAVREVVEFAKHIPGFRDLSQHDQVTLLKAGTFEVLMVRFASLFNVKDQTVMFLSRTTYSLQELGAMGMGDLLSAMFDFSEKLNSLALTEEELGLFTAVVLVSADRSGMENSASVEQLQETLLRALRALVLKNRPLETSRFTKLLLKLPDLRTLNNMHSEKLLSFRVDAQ
hcDAF12 agonist = H. contortus DAF-12 nuclear receptor activators, primary screen, cell-based, luminescence, HEK293, lit1-tk-luc reporter | HEK293 hcDAF-12 lit1-tk-luc reporter; 0% DMSO, 100% Δ7-dafachronic acid | activation, % at 6.8 µM | 370,000 tested, 1.4% active | AID 652067, 2013;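 active means activation above the mean of all tested compounds plus 3 SD, cut at about 5.5% in these data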
A number is an active result; 0 = inactive; - = no result given.

SMILES | DAX1 inh-1 | hgDAF12 agonist | DAX1 inh-2 | ssDAF-12 act | NR1D1 modulator | hcDAF12 agonist
C(=N\Nc1nc2ccccc2[nH]1)/c1ccc2c(c1)OCO2 | 8.0 | 0 | 0 | 0 | 0 | 0
O=S1(=O)C=CCN1Cc1cn(Cc2ccccc2)nn1 | - | 0 | 0 | 0 | 0 | 0
CC1(C)CC(=O)C2=C(C1)NC1=C(C(=O)c3ccccc31)C2c1ccc(Cl)cc1 (stereo not given) | 0 | 0 | 0 | 0 | 0 | 6.4
COc1cccc(NC(=O)c2cccc(Cl)c2)c1 | 0 | 12 | 0 | 0 | 0 | 0
COC(=O)c1ccc(NC(=O)c2ccc(NS(=O)(=O)c3cccc4cccnc34)cc2)cc1 | 0 | - | - | - | - | -
O=C(Nc1ccc(F)cc1)c1ccccc1NC(=O)C1CC=CCC1C(=O)O (stereo not given) | 0 | 0 | 0 | 0 | 0 | 0
CC(=O)OC[C@H]1O[C@H](C#Cc2ccc(C(C)(C)C)cc2)C=C[C@H]1OC(=O)Nc1ccccc1 | - | 0 | 0 | 0 | 0 | 0
Cc1cccc(C(=O)NCCc2ccccc2)c1 | 0 | 13 | 0 | 0 | 0 | 0
Cc1ccccc1CN1CCCCC(NC(=O)C(C)(C)C)C1=O (stereo not given) | - | 0 | 0 | 0 | 0 | 0
O=C(NNc1nc2ccccc2s1)c1ccccc1F | 0 | 0 | 0 | 0 | 0 | 5.8
COc1cccc(NC(=S)N(CCCN2CCCC2)Cc2cccn2Cc2ccc(Cl)cc2)c1 | 4.4 | - | - | - | 0 | -
c1cc(-c2cc3c(o2)CCCC3OCCN2CCOCC2)cs1 (stereo not given) | - | 0 | 0 | 0 | 0 | 0
O=C(CCCC(=O)N1CCN(c2ccccc2F)CC1)c1ccccc1 | 17 | 0 | 0 | 0 | 0 | 0
CCOc1ccc(Nc2n[nH]c(=S)s2)cc1 | 0 | 12 | 0 | 0 | 0 | 0
COc1ccc(CN2C(=O)N(c3ccc(OC)cc3)C(=O)C2CC(=O)Nc2ccccc2)cc1 (stereo not given) | 0 | 0 | 0 | 0 | 0 | 0
Cc1ccc(-n2ncc3c2CCCC3NC(=O)c2csnn2)cc1C (stereo not given) | 0 | 0 | 0 | 0 | 0 | 0
Cc1ccccc1NC(=O)[C@@H]1CC(=O)O[C@@H]1c1ccccc1 | - | 0 | 0 | 0 | 0 | 0
COc1ccc(N2C[C@@]3(O)CC[C@@H](O)[C@@H](OC)[C@@H]3[C@@]2(C)[C@H](O)CC=C(C)C)cc1 | - | 0 | 0 | 0 | 0 | 0
CC(C)C(=O)NNc1nc2ccccc2s1 | 0 | 0 | 0 | 0 | 0 | 6.2
COC(=O)c1ccc2c(c1)C(NC(C)=O)CCc1cc(OC)c(OC)c(OC)c1-2 (stereo not given) | 0 | 0 | 4.3 | 0 | 0 | 0
Cc1ccc(C)c(NC(=S)NC2CC3CCC(C2)N3Cc2ccco2)c1 (stereo not given) | 0 | 0 | 0 | 1.6 | 0 | 0
CCOC(=O)c1c(CC(C)C)csc1/N=C/C1C(=O)CC(C)(C)CC1=O | 5.5 | 0 | 0 | 0 | 0 | 0
COC(CNC(=O)[C@H](Cc1ccccc1)NCC(=O)NC1CCCCC1)OC | - | 0 | - | 0 | 0 | 0
CCOc1ccc(N(CC(=O)Nc2c(C)n(C)n(-c3ccccc3)c2=O)S(=O)(=O)c2cccs2)cc1 | - | 0 | 0 | 0 | 0 | 0
Cn1c(CC(=O)Nc2ccccc2)nnc1SCC(=O)NC1CCCC1 | 0 | 0 | 0 | 0 | 0 | 0
SMILES | DAX1 inh-1 | hgDAF12 agonist | DAX1 inh-2 | ssDAF-12 act | NR1D1 modulator | hcDAF12 agonist
O=C(O)c1nccnc1C(=O)Nc1ccc(S(=O)(=O)N2CCOCC2)cc1 | 0 | 0 | 0 | 1.8 | 0 | 0
Nc1nc2ccccc2[nH]1 | 0 | 0 | 0 | 0 | 0 | 0
COc1ccc(NC(=O)c2ccc3c(c2)OCO3)cc1Cl | 0 | 10 | 4.0 | 0 | 0 | 0
COc1ccc(C=NNc2ccc([N+](=O)[O-])cn2)cc1 | 0 | 11 | 0 | 0 | 0 | 0
CC[C@H]1C=C[C@@H](C(=O)NS(=O)(=O)c2ccc(C)cc2)N(C(C)=O)C1 | - | 0 | 0 | 0 | 0 | 0
COCc1cn(-c2ccc3c(c2)[C@]2(CC(=O)N(C)C2c2ccccc2)C(=O)N3CC(C)C)nn1 (stereo not given in full) | - | 0 | 0 | 0 | 0 | 0
COCCOC(=O)c1nccnc1C(=O)Nc1ccc(S(=O)(=O)N2CCOCC2)cc1 | - | 0 | 0 | 0 | 0 | 0
COc1ccc(-c2nnc(SCC(=O)Nc3ccc(S(=O)(=O)Nc4cc(C)nc(C)n4)cc3)n2-c2ccc(OC)cc2)cc1 | - | 0 | 0 | 0 | 0 | 0
CSc1ccc(C2Nc3cccc4cccc(c34)N2)cc1 | 0 | 0 | 0 | 0 | 0 | 5.7
C(=N\Nc1ccccc1)/c1ccc(N2CCOCC2)cc1 | 0 | 13 | 0 | 1.2 | 0 | 0
CC1(Cc2ccccc2OC(F)(F)F)C(=O)Nc2cc(-c3ccccc3Cl)ccc21 (stereo not given) | - | 0 | 0 | 0 | 0 | 0
Nc1ccccc1Sc1nc2ccccc2[nH]1 | 0 | 0 | 0 | 0 | 0 | 8.9
Cc1ccc(OCc2nc(-c3ccccc3)no2)c(C)c1 | 0 | 0 | 0 | 0 | 0 | 0
CC1CC(C)CN(C(=O)C2CCN(c3cncnc3)CC2)C1 (stereo not given) | - | 0 | 0 | 0 | 0 | 0
C[C@H]1[C@@H](c2ccccc2)Oc2c(Cl)cccc2S(=O)(=O)N1C | - | 0 | 0 | 0 | 0 | 0
COC(=O)c1c(NC(=O)CCS(=O)(=O)c2ccccc2)sc2c1CCN(C)C2 | 0 | 0 | 0 | 0 | 0 | 0
Cc1cc(C)c2c(CCl)cc(=O)oc2c1 | - | 0 | 0 | 0 | 0 | 0
O=C(Cn1cnc2ccccc2c1=O)c1ccc(Br)cc1 | 0 | 12 | 0 | 0 | 0 | 0
O=C(O)CN=C(NS(=O)(=O)c1ccc(Cl)cc1)c1ccc(F)cc1 | 6.0 | 0 | 0 | 0 | 0 | 0
O=C(O)C1CCN(C(=O)c2ccccc2N2C(=O)[C@@H]3Cc4c([nH]c5ccccc45)C(c4cccc(Cl)c4)N3C2=O)CC1 (stereo not given in full) | 0 | 0 | 0 | 1.0 | 0 | 5.6
Cc1cc(-c2ccc(Br)cc2)n2nc(C)cc2n1 | 0 | 0 | 0 | 0 | 0 | 0
CN[C@H]1C[C@H]2c3[nH]c4cccc(-c5ccc6c(c5)OCO6)c4c3CCN2C[C@H]1[C@H](C)O | - | 0 | 0 | 0 | 0 | 0
CN(C(=O)c1ccco1)c1nc(-c2ccc(F)cc2)cs1 | 5.2 | 0 | 0 | 0 | 0 | 0
NS(=O)(=O)c1ccc(CCNc2ccc(C(F)(F)F)cn2)cc1 | 0 | 0 | 0 | 0 | 0 | 0
CCOC(=O)[C@@]12CCC3=C1N(CCC3)C(=O)[C@H](CC(=O)NCCCN1CCCC1=O)C2 | - | 0 | 0 | 0 | 0 | 0

Screens from PubChem BioAssay.
